# IDE exosite inh: exo-site inhibitors of human IDE, primary screen, biochemical, fluorescence anisotropy, probe displacement; Insulin-degrading enzyme (Homo sapiens), P14735; purified IDE, FL-6b probe fluorescence polarization; stronger effect = lower value; z-score at 20 µM; actives 6.3% (n = 17,000);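 active = z-score of -3 or lower, meaning strong loss of probe binding signal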;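 note: His-tagged human IDE residues 42-1019 made in E. coli with 30 nM FL-6b probe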
# * = called active by the depositor; ! = a repeat was not active. Shown is part of a subset that was picked to be rich in hits.
SMILES,IDE exosite inh
CCCC#Cc1ccc([C@@H]2[C@@H](CO)N3C(=O)CN(C(=O)Cc4cccnc4)C[C@@H]23)cc1,-1.6
C[C@@H](O)C#Cc1ccc([C@@H]2[C@@H](CO)N3CCCCN(C(=O)Nc4ccccc4)C[C@@H]23)cc1,-0.14
Cc1ccccc1-c1ccc(C2[C@@H]3CN(C(=O)C4CCOCC4)C[C@H]2N3)cc1 (stereo not given in full),-7.7*!
COc1ccc(C#Cc2ccc([C@H]3[C@@H](CO)N4CCCCN(S(=O)(=O)c5ccccc5)C[C@@H]34)cc2)cc1,2.3
COc1ccccc1C#Cc1ccc([C@H]2[C@@H](CO)N3CCCCN(C(=O)C4CCC4)C[C@@H]23)cc1,-7.6*
CO[C@H](CN(C)CC1CCOCC1)[C@H](C)CN(C(=O)Nc1ccc(F)cc1)[C@@H](C)CO,1.7
CS(=O)(=O)N1CC(=O)N2[C@H](CO)[C@H](c3ccc(C#Cc4ccc(F)cc4)cc3)[C@@H]2C1,-0.86
O=C(c1ccccc1F)N1CC(=O)N2[C@@H](CO)[C@@H](c3ccc(C#Cc4ccccc4)cc3)[C@@H]2C1,-1.2
COc1ccc(C#Cc2ccc([C@H]3[C@@H](CO)N4C(=O)CN(C(=O)c5ccccc5)C[C@@H]34)cc2)cc1,1.8
O=C(Cc1cccnc1)N1[C@H](CO)[C@H](c2ccccc2)[C@@H]1CNCC1CCC1,-0.57
COCC(=O)N1CCCCN2[C@H](CO)[C@@H](c3ccc(C#Cc4cccnc4)cc3)[C@@H]2C1,0.082
C[C@H]1CN([C@@H](C)CO)C(=O)c2ccccc2-c2ccccc2CO[C@H]1CN(C)Cc1ccc2c(c1)OCCN2C,0.52
N#C[C@H]1[C@@H](c2ccc(C#CC3(O)CCCC3)cc2)[C@@H](CO)N1C(=O)C1CCCC1,2.7
Cc1cccc(-c2ccc([C@@H]3[C@@H](CO)N4C(=O)CN(C(=O)NC5CCCCC5)C[C@H]34)cc2)c1,-12*
Cc1noc(C)c1C(=O)N(C)C[C@H]1OCc2ccccc2-c2ccccc2C(=O)N([C@@H](C)CO)C[C@H]1C,0.34
COCC#Cc1ccc([C@H]2[C@@H](CO)N3C(=O)CN(C(=O)Nc4cc(F)ccc4F)C[C@@H]23)cc1,0.11
O=C(c1ccccn1)N1CC(=O)N2[C@@H](CO)[C@@H](c3ccc(C#CCc4ccccc4)cc3)[C@@H]2C1,-4.7*
Cc1cccc(-c2ccc([C@H]3[C@@H](CO)N4C(=O)CN(C(=O)c5cccnc5)C[C@H]34)cc2)c1,-15*
CC(=O)N1CCCCN2[C@H](CO)[C@@H](c3ccc(C#Cc4ccccc4F)cc3)[C@H]2C1,-5.2*
COCC#Cc1ccc([C@@H]2[C@H]3CN(C(=O)COC)CCCCN3[C@H]2CO)cc1,0.85
O=C(NC1CCCC1)N1CCCCN2[C@H](CO)[C@@H](c3ccc(-c4cncnc4)cc3)[C@H]2C1,2.2
COCC(=O)N1[C@H](C#N)[C@H](c2ccccc2-c2ccccc2)[C@H]1CO,2.7
OC[C@H]1[C@@H](c2ccc(C#Cc3ccccc3F)cc2)[C@H]2CN(Cc3cncnc3)CCCCN21,-2.1
COCC#Cc1ccc([C@H]2[C@@H](CO)N3CCCCN(S(=O)(=O)c4ccccc4C)C[C@@H]23)cc1,4.1
COc1ccc(C#Cc2ccc([C@H]3[C@H]4CN(C(C)=O)CC(=O)N4[C@H]3CO)cc2)cc1,2.7
SMILES,IDE exosite inh
O=C(C[C@H]1CC[C@H](NC(=O)c2cccnc2)[C@@H](CO)O1)NCc1ccc(Cl)c(Cl)c1,-0.39
Cn1cnc(S(=O)(=O)N2CCCCN3[C@H](C2)[C@H](c2ccc(-c4ccccc4)cc2)[C@@H]3CO)c1,1.7
O=C(c1ccncc1)N1CC(=O)N2[C@@H](CO)[C@@H](c3ccc(-c4cccnc4)cc3)[C@@H]2C1,1.8
COc1cccc(S(=O)(=O)Nc2ccc3c(c2)C(=O)N(C)[C@H]2CC[C@@H](CC(=O)NCC4CCCCC4)O[C@H]2CO3)c1,-1.7
O=C(C1CCCC1)N1CC(=O)N2[C@H](CO)[C@@H](c3ccc(C#CC4CCCC4)cc3)[C@H]2C1,1.1
O=C1CN(Cc2ccccc2)C[C@@H]2[C@@H](c3ccc(-c4ccccc4F)cc3)[C@@H](CO)N12,-4.7*
C[C@@H]1CCCCO[C@@H](CN(C)C(=O)Nc2ccc3c(c2)OCO3)[C@H](C)CN([C@@H](C)CO)C(=O)c2cc(NS(=O)(=O)c3ccc(F)cc3)ccc2O1,0.72
OC[C@@H]1[C@@H](c2ccc(-c3cccnc3)cc2)[C@H]2CN(CC3CC3)CCCCN12,-1.2
C[C@@H]1CN([C@@H](C)CO)C(=O)c2c(c3ccccc3n2C)-c2ccccc2CO[C@H]1CN(C)C(=O)[C@H]1CCCN1C,0.46
COc1cccc(C#Cc2ccc([C@H]3[C@H]4CN(C(=O)Cc5cccnc5)CC(=O)N4[C@H]3CO)cc2)c1,-4.1*
OC[C@@H]1[C@H](c2ccc(C#Cc3ccccc3)cc2)[C@H]2CN(Cc3cncnc3)CCCCN12,-8.5*
CC(=O)N1CC(=O)N2[C@H](CO)[C@H](c3ccc(-c4ccncc4)cc3)[C@@H]2C1,-0.02
O=C(NC[C@@H]1N[C@@H](CO)[C@@H]1c1ccc(-c2ccccc2F)cc1)c1ccccn1,-4.5*
C[C@H]1CN([C@@H](C)CO)C(=O)c2ccccc2-c2ccccc2CO[C@H]1CN(C)C(=O)[C@@H]1CCCN1C,-0.57
O=C(NC1CCCCC1)N1C[C@@H]2N[C@H](C1)C2c1ccc(-c2ccc(F)cc2)cc1 (stereo not given in full),2.2
Cc1noc(C)c1NC(=O)N(C)C[C@H]1OCc2ccccc2-c2c(n(C)c3ccccc23)C(=O)N([C@H](C)CO)C[C@H]1C,-0.037
O=C1CN(S(=O)(=O)Cc2ccccc2)C[C@H]2[C@H](c3ccc(C#Cc4cccnc4)cc3)[C@@H](CO)N12,3.2
O=C(c1cccnc1)N1CC(=O)N2[C@H](C1)[C@@H](c1ccc(-c3cccnc3)cc1)[C@@H]2CO,-1.9
O=C(C[C@H]1C[C@@H]2c3cc(NC(=O)c4ccc5c(c4)OCO5)ccc3O[C@@H]2[C@@H](CO)O1)NCc1ccc(Oc2ccccc2)cc1,-0.72
O=C1CN(S(=O)(=O)Cc2ccccc2)C[C@@H]2[C@@H](c3ccc(C#Cc4ccccc4)cc3)[C@H](CO)N12,-0.81
N#Cc1ccc(-c2ccc(C3[C@@H]4CN(C(=O)C5CCOCC5)C[C@H]3N4)cc2)cc1 (stereo not given in full),1.9
C/C=C/c1ccc([C@H]2[C@H](CO)N3C(=O)CN(C(=O)Cc4cccnc4)C[C@@H]23)cc1,2.1
CCS(=O)(=O)N1CCCCN2[C@H](CO)[C@@H](c3ccc(-c4ccccc4C)cc3)[C@H]2C1,-1.7
COc1ccc(C#Cc2ccc([C@H]3[C@@H](CO)N4CCCCN(S(=O)(=O)c5ccccc5)C[C@H]34)cc2)cc1,-1.2
O=C1CCCn2cc(nn2)COCCN1,-0.84
O=C1CNC[C@H]2[C@H](c3ccc(C4=CCCC4)cc3)[C@@H](CO)N12,1.2
O=C(c1ccncc1)N1CC(=O)N2[C@@H](CO)[C@H](c3ccc(-c4ccccc4F)cc3)[C@@H]2C1,-4.8*
O=C(Nc1cccc(F)c1)N1CC(=O)N2[C@H](CO)[C@H](c3ccc(-c4ccccc4F)cc3)[C@@H]2C1,4.1
O=C(CC1CC1)N1CC(=O)N2[C@H](CO)[C@H](c3ccc(C#Cc4ccccc4)cc3)[C@H]2C1,-16*
O=C(C1CCCCC1)N1CC(=O)N2[C@H](C1)[C@@H](c1ccc(-c3ccccc3F)cc1)[C@@H]2CO,-2.7

# Screens: PubChem BioAssay, Broad Institute
